Data taken from the supplement of paper PMC10849652.
The full data set covers some 7,900 targets. This sample favours those with a hit. About 0.6% of all pairs of compound and target were hits. Unmarked numbers belong to inactive results.

Key:
Assay in all cases: log2 fold change, soluble protein after heating vs DMSO (PISA); higher = thermal stabilisation; K562 cells, 10 uM, 30 min; active = over 0.2 and 3.5 SD of the protein, either way, in both replicates (recomputed)
erlotinib = compound: C#Cc1cccc(Nc2ncnc3cc(OCCOC)c(OCCOC)cc23)c1 [erlotinib]
Method in brief: (§1)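 K562 cells (2×10^6 cells/mL) were treated with 10 μM compound for 30 min, and aliquots were heated for 3 min over 48°C-58°C. Pooled aliquots were extracted in PBS with 0.5% NP-40 at 4°C, and the supernatant after 21,000xg for 90 min was measured by TMTpro 16plex LC-MS/MS with channel sums equalised. Reported thermal stability, relative to control samples and from duplicates, is a log2 fold change.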

[1] = compound: C/C(=N\NC(=O)C1=CC(=CC=C1)S(=O)(=O)N2CCOCC2)/C3=C(C=CC(=C3)Cl)O
Method in brief: as §1

[2] = compound: C1=CC(=C(C=C1Cl)C2=NC3=NC=CN=C3C(=N2)NC4=CC=NC=C4)F
Method in brief: as §1

[3] = compound: C1=CC(=CC=C1C2=NC3=C(N2)C=C(C=C3)C(=O)N)OC4=CC=C(C=C4)Cl
Method in brief: as §1

[4] = compound: C1=CC2=C(C=CC(=C2)/C=C\3/C(=O)NC(=NCC4=CC=CS4)S3)N=C1
Method in brief: as §1

[5] = compound: C1=CC2=NC=CN=C2C=C1/C=C/3\C(=O)NC(=O)S3
Method in brief: as §1

[6] = compound: C1=CC=C(C=C1)C2=NC(=C(N2)C3=CC=NC=C3)C4=CC(=C(C=C4)Cl)O
Method in brief: as §1

[7] = compound: C1=CC=C2C(=C1)C3=NNC4=CC=CC(=C43)C2=O
Method in brief: as §1

[8] = compound: C1CCN(C1)C(=O)NC2=CC=CC(=C2)NC3=NC=C(C(=N3)NCCC4=CN=CN4)Br
Method in brief: as §1

[9] = compound: C1CN(CCC1(CC2=CC=C(C=C2)Cl)N)C3=NC=NC4=C3C=CN4
Method in brief: as §1

Chain of UniProt Q9H267 (Q9H267 whole entry, looked up): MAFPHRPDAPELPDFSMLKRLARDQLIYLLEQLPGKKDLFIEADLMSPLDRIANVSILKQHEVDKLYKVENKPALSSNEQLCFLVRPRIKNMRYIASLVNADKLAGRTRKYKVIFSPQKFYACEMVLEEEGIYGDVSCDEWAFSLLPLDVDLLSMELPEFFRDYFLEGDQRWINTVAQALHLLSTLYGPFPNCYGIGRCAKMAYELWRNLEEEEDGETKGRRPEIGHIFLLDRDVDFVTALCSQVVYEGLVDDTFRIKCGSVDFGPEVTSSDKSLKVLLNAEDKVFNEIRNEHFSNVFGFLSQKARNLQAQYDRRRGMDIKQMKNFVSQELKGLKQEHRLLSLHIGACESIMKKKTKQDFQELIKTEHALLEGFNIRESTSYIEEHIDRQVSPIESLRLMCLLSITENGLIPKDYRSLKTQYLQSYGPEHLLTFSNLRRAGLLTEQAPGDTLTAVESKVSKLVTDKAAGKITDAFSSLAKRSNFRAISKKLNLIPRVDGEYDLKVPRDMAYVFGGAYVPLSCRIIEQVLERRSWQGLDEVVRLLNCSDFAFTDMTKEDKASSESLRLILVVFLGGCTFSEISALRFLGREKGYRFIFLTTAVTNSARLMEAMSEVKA
Chain of UniProt A5PLN9 (A5PLN9 whole entry, looked up): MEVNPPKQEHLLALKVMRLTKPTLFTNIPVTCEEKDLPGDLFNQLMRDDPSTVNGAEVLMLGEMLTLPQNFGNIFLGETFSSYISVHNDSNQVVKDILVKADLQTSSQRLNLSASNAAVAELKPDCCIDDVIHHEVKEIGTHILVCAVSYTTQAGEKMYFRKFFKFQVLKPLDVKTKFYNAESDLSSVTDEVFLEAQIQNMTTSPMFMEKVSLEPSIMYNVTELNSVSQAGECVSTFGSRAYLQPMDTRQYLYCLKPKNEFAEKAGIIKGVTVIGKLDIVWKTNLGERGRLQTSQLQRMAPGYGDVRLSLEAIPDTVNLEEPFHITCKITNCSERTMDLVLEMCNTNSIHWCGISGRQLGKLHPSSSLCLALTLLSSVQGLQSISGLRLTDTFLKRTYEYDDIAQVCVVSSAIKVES
Chain of UniProt Q9UBK9 (Q9UBK9 whole entry, looked up): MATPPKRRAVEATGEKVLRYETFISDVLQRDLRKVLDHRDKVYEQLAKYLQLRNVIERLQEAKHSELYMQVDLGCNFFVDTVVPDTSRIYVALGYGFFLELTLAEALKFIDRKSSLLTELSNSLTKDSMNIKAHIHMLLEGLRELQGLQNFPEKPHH
Chain of UniProt Q9NQ34 (Q9NQ34 whole entry, looked up): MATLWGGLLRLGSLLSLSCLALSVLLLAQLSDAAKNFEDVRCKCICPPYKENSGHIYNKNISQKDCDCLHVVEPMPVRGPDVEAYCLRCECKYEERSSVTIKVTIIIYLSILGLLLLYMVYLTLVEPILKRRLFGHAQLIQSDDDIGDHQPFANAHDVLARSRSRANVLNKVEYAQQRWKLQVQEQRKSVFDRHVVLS
Chain of UniProt Q14157 (Q14157 whole entry, looked up): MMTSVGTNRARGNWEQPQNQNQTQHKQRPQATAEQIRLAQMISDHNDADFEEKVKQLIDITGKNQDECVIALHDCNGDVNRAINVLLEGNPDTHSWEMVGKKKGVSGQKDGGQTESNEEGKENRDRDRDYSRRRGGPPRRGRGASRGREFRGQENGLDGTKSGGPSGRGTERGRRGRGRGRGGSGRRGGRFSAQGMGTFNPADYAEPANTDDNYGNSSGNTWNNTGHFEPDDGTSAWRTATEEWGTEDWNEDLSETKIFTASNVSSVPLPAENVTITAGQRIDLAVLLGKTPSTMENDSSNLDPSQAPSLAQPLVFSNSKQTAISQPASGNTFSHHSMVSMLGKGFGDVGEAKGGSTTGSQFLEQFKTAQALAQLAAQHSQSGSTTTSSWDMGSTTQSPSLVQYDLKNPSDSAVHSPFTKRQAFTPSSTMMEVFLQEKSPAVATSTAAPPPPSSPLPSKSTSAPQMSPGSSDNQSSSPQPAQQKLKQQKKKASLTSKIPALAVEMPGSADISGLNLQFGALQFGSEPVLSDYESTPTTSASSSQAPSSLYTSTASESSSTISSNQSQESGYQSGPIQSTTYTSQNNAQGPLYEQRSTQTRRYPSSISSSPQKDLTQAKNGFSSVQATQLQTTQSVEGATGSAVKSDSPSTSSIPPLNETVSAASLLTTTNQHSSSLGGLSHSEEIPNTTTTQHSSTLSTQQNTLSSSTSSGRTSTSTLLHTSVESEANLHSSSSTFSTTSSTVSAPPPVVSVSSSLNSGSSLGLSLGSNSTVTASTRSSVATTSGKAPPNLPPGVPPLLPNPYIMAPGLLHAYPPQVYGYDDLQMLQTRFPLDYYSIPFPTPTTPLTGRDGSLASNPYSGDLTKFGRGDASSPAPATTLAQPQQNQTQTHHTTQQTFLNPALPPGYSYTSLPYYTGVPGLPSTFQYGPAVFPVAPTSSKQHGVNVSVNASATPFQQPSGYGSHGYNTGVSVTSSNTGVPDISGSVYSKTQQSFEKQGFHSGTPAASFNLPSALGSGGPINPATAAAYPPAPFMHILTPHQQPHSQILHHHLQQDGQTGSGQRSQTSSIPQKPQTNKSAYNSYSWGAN
Chain of UniProt Q9UK41 (Q9UK41 whole entry, looked up): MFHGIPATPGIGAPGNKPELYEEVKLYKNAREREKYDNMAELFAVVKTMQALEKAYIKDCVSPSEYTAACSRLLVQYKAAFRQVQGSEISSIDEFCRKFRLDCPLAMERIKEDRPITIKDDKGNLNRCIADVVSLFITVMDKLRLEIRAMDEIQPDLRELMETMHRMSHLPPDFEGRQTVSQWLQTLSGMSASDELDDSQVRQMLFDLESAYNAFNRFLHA
Chain of UniProt Q8NEZ2 (Q8NEZ2 whole entry, looked up): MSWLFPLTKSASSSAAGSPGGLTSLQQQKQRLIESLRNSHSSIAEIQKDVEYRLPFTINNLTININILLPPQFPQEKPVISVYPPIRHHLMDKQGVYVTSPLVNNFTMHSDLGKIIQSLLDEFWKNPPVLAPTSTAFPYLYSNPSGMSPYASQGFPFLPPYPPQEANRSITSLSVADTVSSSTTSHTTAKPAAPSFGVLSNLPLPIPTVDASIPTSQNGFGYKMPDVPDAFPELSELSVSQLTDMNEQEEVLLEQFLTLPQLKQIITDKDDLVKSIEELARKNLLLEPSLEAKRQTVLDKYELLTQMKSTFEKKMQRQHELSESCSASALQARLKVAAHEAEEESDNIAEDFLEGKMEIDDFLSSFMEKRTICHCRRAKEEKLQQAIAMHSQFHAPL
Chain of UniProt Q9NYU2 (Q9NYU2 whole entry, looked up): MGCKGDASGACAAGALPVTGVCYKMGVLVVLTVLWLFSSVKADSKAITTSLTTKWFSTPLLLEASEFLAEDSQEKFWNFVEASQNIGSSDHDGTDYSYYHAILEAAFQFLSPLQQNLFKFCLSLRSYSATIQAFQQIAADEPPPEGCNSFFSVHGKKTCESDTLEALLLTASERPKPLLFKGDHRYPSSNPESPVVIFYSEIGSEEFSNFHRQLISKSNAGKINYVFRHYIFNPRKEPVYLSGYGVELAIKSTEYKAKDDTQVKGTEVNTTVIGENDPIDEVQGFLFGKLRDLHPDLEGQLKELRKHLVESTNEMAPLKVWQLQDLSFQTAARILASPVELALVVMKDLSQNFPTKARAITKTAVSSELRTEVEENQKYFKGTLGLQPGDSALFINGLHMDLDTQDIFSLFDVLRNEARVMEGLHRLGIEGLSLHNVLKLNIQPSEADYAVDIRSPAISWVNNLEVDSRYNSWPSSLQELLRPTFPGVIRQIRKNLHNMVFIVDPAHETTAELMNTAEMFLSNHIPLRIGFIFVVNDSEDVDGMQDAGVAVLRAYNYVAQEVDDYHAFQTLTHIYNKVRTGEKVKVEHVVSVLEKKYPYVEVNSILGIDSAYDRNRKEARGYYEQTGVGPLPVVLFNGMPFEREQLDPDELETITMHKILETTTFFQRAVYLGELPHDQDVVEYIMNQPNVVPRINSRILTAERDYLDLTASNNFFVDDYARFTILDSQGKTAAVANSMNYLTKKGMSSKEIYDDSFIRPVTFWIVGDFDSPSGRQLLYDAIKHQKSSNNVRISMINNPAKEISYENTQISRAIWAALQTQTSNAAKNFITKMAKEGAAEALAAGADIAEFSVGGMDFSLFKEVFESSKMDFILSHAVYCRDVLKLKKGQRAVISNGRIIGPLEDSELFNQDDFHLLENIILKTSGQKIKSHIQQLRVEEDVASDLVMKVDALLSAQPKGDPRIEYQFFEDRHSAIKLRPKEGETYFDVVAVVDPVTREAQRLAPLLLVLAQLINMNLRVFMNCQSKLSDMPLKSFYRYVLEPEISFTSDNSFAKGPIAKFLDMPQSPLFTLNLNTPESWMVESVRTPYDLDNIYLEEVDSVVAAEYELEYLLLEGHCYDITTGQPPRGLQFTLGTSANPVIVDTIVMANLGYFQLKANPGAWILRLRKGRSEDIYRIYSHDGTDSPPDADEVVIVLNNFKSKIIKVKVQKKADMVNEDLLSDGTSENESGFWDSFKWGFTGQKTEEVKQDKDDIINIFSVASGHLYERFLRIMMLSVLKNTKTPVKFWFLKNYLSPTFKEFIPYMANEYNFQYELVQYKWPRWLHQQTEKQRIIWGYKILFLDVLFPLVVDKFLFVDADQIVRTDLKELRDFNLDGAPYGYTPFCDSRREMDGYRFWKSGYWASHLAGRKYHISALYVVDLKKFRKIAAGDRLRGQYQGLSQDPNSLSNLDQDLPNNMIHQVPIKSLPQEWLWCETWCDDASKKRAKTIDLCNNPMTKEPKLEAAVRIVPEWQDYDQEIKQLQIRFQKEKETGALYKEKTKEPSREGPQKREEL
Chain of UniProt Q15906 (Q15906 whole entry, looked up): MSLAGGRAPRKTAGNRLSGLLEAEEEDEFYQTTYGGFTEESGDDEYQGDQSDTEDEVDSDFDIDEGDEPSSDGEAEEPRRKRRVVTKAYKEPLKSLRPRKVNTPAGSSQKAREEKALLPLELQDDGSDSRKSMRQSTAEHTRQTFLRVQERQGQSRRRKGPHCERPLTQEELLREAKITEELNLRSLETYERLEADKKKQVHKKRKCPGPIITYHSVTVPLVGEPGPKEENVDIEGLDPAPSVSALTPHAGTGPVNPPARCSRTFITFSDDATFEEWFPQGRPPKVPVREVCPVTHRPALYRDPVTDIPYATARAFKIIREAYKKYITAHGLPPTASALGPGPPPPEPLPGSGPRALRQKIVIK

| Target | log2 fold change (erlotinib) | log2 fold change [1] | log2 fold change [2] | log2 fold change [3] | log2 fold change [4] | log2 fold change [5] | log2 fold change [6] | log2 fold change [7] | log2 fold change [8] | log2 fold change [9] |
| --- | --- | --- | --- | --- | --- | --- | --- | --- | --- | --- |
| UBAP2L isoform 5 (UniProt Q14157) | 0.057 | -0.005 | 0.005 | 0 | 0.013 | 0.015 | -0.029 | -0.03 | -0.007 | 0.026 |
| USP3 (UniProt Q9Y6I4) | 0.099 | 0.114 | 0.121 | 0.004 | -0.062 | 0.014 | 0.057 | -0.052 | 0.007 | 0.095 |
| TSG101 (UniProt Q99816) | 0.022 | 0.054 | 0.051 | 0.027 | 0.046 | 0.004 | -0.032 | 0 | 0.003 | -0.006 |
| TXNL1 (UniProt O43396) | -0.012 | 0.096 | 0.009 | -0.031 | -0.011 | -0.018 | 0.014 | 0.016 | -0.001 | -0.077 |
| TMEM214 (UniProt Q6NUQ4) | -0.068 | 0.016 | -0.019 | 0.001 | 0.015 | 0.017 | -0.044 | -0.025 | 0.009 | -0.088 |
| VPS28 (UniProt Q9UK41) | -0.072 | 0.031 | 0.27 | -0.011 | 0.009 | 0.023 | 0.009 | 0.001 | -0.091 | -0.043 |
| TTC4 (UniProt O95801) | 0.094 | 0.081 | 0.016 | 0.005 | 0.061 | -0.007 | 0.081 | 0.025 | -0.057 | -0.018 |
| UBE4A isoform 2 (UniProt Q14139) | 0.012 | 0.148 | 0.083 | -0.11 | 0.012 | 0.083 | -0.039 | -0.301 | -0.018 | -0.132 |
| VPS72 isoform 2 (UniProt Q15906) | -0.017 | -0.062 | 0.053 | -0.108 | 0.04 | -0.094 | -0.054 | -0.134 | 0.056 | 0.028 |
| TMEM9B (UniProt Q9NQ34) | 0.062 | -0.044 | 0.009 | -0.006 | 0.055 | -0.013 | -0.016 | -0.016 | -0.006 | 0.042 |
| XPOT (UniProt O43592) | -0.035 | 0.069 | 0.005 | -0.058 | 0.037 | 0.065 | -0.047 | -0.026 | -0.005 | -0.088 |
| TMEM177 (UniProt Q53S58) | 0.058 | 0.044 | 0.03 | -0.025 | 0.062 | -0.015 | -0.034 | 0.01 | 0.028 | 0.132 |
| UBAP2L isoform 1 (UniProt Q14157) | -0.126 | 0.013 | -0.003 | 0.083 | -0.06 | -0.023 | 0.04 | -0.024 | -0.082 | 0.017 |
| VWA3B isoform 6 (UniProt Q502W6) | 0.107 | -0.036 | 0.213 | -0.057 | 0.048 | 0.111 | -0.214 | -0.049 | 0.03 | -0.03 |
| VARS2, A0A0G2JL52 | 0.012 | 0.006 | -0.002 | 0 | 0.046 | -0.006 | 0.026 | 0.003 | 0.006 | -0.01 |
| WAPL isoform 3 (UniProt Q7Z5K2) | 0.031 | 0.017 | 0.048 | -0.037 | 0.057 | 0.144 | 0.059 | -0.012 | -0.217 | -0.062 |
| WDR41 (UniProt Q9HAD4) | 0.039 | 0.038 | 0.128 | 0.026 | -0.016 | 0.019 | -0.005 | -0.07 | -0.012 | 0.073 |
| WDR4 (UniProt P57081) | 0.058 | 0.106 | 0.131 | -0.012 | -0.046 | 0.223 | 0.061 | 0.011 | 0.031 | 0.053 |
| VPS33B (UniProt Q9H267) | 0.108 | 0.093 | -0.039 | -0.07 | 0.073 | 0.053 | 0.019 | 0.044 | -0.076 | -0.102 |
| UBR2 (UniProt Q8IWV8) | 0.019 | 0.067 | -0.108 | 0.051 | 0.045 | 0.046 | -0.08 | -0.189 | 0.016 | 0.018 |
| XPNPEP3 (UniProt Q9NQH7) | 0.019 | -0.275 (active) | 0.017 | 0.06 | 0.067 | 0.026 | -0.005 | 0 | 0.005 | 0.083 |
| VPS37A (UniProt Q8NEZ2) | 0.127 | 0.113 | -0.042 | -0.097 | -0.054 | 0.059 | 0.098 | 0.044 | 0.036 | 0.008 |
| UXT isoform 2 (UniProt Q9UBK9) | 0.925 (active) | -0.263 | 0.078 | 0.113 | 0.061 | -0.044 | -0.053 | 0.012 | -0.036 | -0.086 |
| TRAPPC3 (UniProt O43617) | -0.032 | 0.102 | 0.025 | -0.001 | 0.021 | 0.069 | -0.047 | -0.018 | 0.008 | -0.077 |
| USP15 (UniProt Q9Y4E8) | 0.026 | 0.078 | 0.08 | -0.015 | 0.027 | 0.031 | 0 | 0.012 | -0.011 | -0.031 |
| TOM1 isoform 2 (UniProt O60784) | 0.012 | 0.014 | 0.107 | -0.04 | -0.006 | -0.016 | -0.053 | 0.004 | -0.023 | 0.014 |
| TRAPPC13 isoform 5 (UniProt A5PLN9) | 0.133 | 0.047 | -0.028 | -0.047 | 0.084 | 0.021 | 0 | -0.038 | -0.005 | 0.009 |
| TMEM87B (UniProt Q96K49) | 0.035 | 0.059 | -0.069 | 0.013 | 0.003 | 0.055 | 0.009 | -0.143 | -0.06 | 0.047 |
| UGGT1 (UniProt Q9NYU2) | -0.027 | 0.016 | 0.007 | 0.007 | 0.018 | 0.014 | -0.012 | 0.019 | -0.015 | 0.005 |
| UFD1 isoform 1 (UniProt Q92890) | 0.001 | 0.019 | 0.051 | -0.008 | 0.012 | 0.015 | -0.01 | -0.021 | -0.036 | 0.024 |
